From PubChem BioAssay (NCI)
Several values for one entry are separate records, joined by “and”; a condition that tells them apart may be missing. Equal entries are not always repeated. The panel holds about 79,000 compounds, 15% with a hit somewhere; the sample as a whole holds those more often. Some compounds were tested as several samples or in several runs, with calls that do not always agree. Activity calls are given as the source filed them. No stated cut-off is given here; in the data, active means growth inhibition above about 70%; inactive means the rest.

Experiments:
[1] = NCI Yeast Anticancer Drug Screen. Data for the mlh1 strain (AID 171);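 further: 0% = growth of vehicle-treated control cultures of the same strain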; settings: S. cerevisiae mlh1 strain growth inhibition, stronger effect = higher value
Summary of the method: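 Compounds are applied to a genetically altered yeast strain, and its growth is compared with that of vehicle-treated cultures to give percent inhibition.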

[2] = NCI Yeast Anticancer Drug Screen. Data for the mlh1 rad18 strain (AID 175); settings: S. cerevisiae mlh1 rad18 strain growth inhibition, stronger effect = higher value
Summary of the method: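 Cells of a genetically altered yeast strain, deficient in DNA damage repair, were treated with compound. Their growth was then compared with that of vehicle-treated cultures to give inhibition.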

[3] = NCI Yeast Anticancer Drug Screen. Data for the rad18 strain (AID 177); settings: S. cerevisiae rad18 mutant growth inhibition, stronger effect = higher value
Summary of the method: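 Compounds are applied to a repair-deficient yeast strain, and growth is compared with that of vehicle-treated cultures to give percent inhibition.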

[4] = NCI Yeast Anticancer Drug Screen. Data for the rad52 strain (AID 147);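 further: 0% = growth of vehicle-treated control cultures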; settings: S. cerevisiae rad52 mutant growth inhibition, stronger effect = higher value
Summary of the method: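 DNA repair-defective yeast; compound exposure; growth scored against vehicle controls.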

[5] = NCI Yeast Anticancer Drug Screen. Data for the rad50EPP+ strain (AID 151);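 further: 0% = growth of vehicle-treated control cultures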; settings: S. cerevisiae rad50 mutant strain, stronger effect = higher value
Summary of the method: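 rad50EPP+ yeast treated with test compounds. Readout: growth vs vehicle control.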

[6] = NCI Yeast Anticancer Drug Screen. Data for the mgt1 strain (AID 153); settings: S. cerevisiae mgt1 mutant growth inhibition, stronger effect = higher value
Summary of the method: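 Growth inhibition relative to vehicle controls was scored for the mgt1 yeast strain after compound exposure.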

[7] = NCI Yeast Anticancer Drug Screen. Data for the rad50 strain (AID 155);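 further: 0% = growth of vehicle-only cultures of the same strain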; settings: S. cerevisiae rad50 strain growth inhibition, stronger effect = higher value
Summary of the method: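 Readout: growth inhibition relative to vehicle-treated cultures. Compound exposure was carried out in a genetically defined yeast strain deficient in DNA damage repair.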

[8] = NCI Yeast Anticancer Drug Screen. Data for the mec2-1 strain (AID 157); settings: S. cerevisiae mec2-1 strain, stronger effect = higher value
Summary of the method: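 Growth inhibition is read against vehicle-treated controls after compound exposure of the mec2-1 yeast strain, which is defective in DNA damage repair or cell cycle control.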

[9] = NCI Yeast Anticancer Drug Screen. Data for the rad14 strain (AID 159);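 further: 0% = growth of vehicle-treated control cultures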; settings: S. cerevisiae rad14 strain growth inhibition, stronger effect = higher value
Summary of the method: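 Growth inhibition vs vehicle controls; genetically altered yeast strain (DNA damage repair defect) treated with test compounds.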

[10] = NCI Yeast Anticancer Drug Screen. Data for the CLN2oe strain (AID 163);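 further: 0% = growth of vehicle-only control cultures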; settings: S. cerevisiae CLN2oe strain, stronger effect = higher value
Summary of the method: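 Compound-treated yeast; growth vs vehicle ctrl = % inhibition. Genetically altered strain (cell-cycle control).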

[11] = NCI Yeast Anticancer Drug Screen. Data for the cln2 rad14 strain (AID 165);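 further: 0% = growth equal to vehicle treated cultures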; settings: S. cerevisiae cln2 rad14 strain, stronger effect = higher value
Summary of the method: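 Growth inhibition, relative to vehicle-treated controls, is the read-out. The test organism is a yeast strain with defined genetic alterations, cln2 rad14.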

[12] = NCI Yeast Anticancer Drug Screen. Data for the bub3 strain (AID 167); settings: S. cerevisiae bub3 mutant strain, stronger effect = higher value
Summary of the method: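 Readout: yeast growth inhibition, expressed relative to vehicle-only wells. The test organism is a mutant strain from a panel with lesions in DNA repair or checkpoint genes.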

[13] = NCI Yeast Anticancer Drug Screen. Data for the wt2 strain (AID 169);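 further: 0% = growth of vehicle-treated yeast cultures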; settings: S. cerevisiae wt2 strain growth inhibition, stronger effect = higher value
Summary of the method: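 Compound exposure of yeast; growth compared with vehicle controls; inhibition reported.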

[14] = NCI Yeast Anticancer Drug Screen. Data for the sgs1 strain (AID 173);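 further: 0% = growth of vehicle-only control cultures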; settings: S. cerevisiae sgs1 mutant, stronger effect = higher value
Summary of the method: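 Compounds applied to genetically altered yeast; growth compared with vehicle-treated cultures to give % inhibition.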

[15] = NCI Yeast Anticancer Drug Screen. Data for the sgs1 mgt1 strain (AID 161);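 further: 0% = growth of cultures given vehicle only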; settings: S. cerevisiae sgs1 mgt1 strain, stronger effect = higher value
Summary of the method: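 Growth of a repair-deficient yeast mutant was monitored after compound treatment and expressed as inhibition relative to vehicle-treated cultures.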

[16] = at 5.0 µM (retest, dose inferred, filed as 0.5)
[17] = at 50.0 µM (retest, dose inferred, filed as 5.0)

Measured: growth inhibition

Cc1nc(Nc2ccccc2[N+](=O)[O-])sc1C(=O)CC(=O)C(=O)Nc1c(C(C)C)cccc1C(C)C
inactive: [1]; at 1.2 µM 2% | [1]; at 3.7 µM 3% | [1]; at 11.0 µM 5% | [1]; at 33.0 µM 5% | [1]; at 100.0 µM 5% | [2]; [16] 4% | [2]; [17] 14% | [2]; at 50.0 µM -5.1% | [3]; at 1.2 µM -3% | [3]; at 3.7 µM 1% | [3]; at 11.0 µM 1% | [3]; at 33.0 µM 0% | [3]; at 100.0 µM -3%

Cc1ccc(S/C(=C\C(=O)O)c2ccccc2)cc1
inactive: [4]; at 1.2 µM 2% | [4]; at 3.7 µM 7% | [4]; at 11.0 µM 12% | [4]; at 33.0 µM 28% | [4]; at 100.0 µM 46% | [5]; at 1.2 µM -6% | [5]; at 3.7 µM 2% | [5]; at 11.0 µM 15% | [5]; at 33.0 µM 25% | [5]; at 100.0 µM 52% | [6]; at 1.2 µM -4% | [6]; at 3.7 µM -5% | [6]; at 11.0 µM -3% | [6]; at 33.0 µM 4% | [6]; at 100.0 µM 32% | [7]; at 1.2 µM 2% | [7]; at 3.7 µM 4% | [7]; [16] -16% | [7]; at 11.0 µM 13% | [7]; at 33.0 µM 30% | [7]; [17] 47% | [7]; at 50.0 µM 41.9% | [7]; at 100.0 µM 52% | [8]; at 1.2 µM -6% | [8]; at 3.7 µM -3% | [8]; [16] -15% | [8]; at 11.0 µM -4% | [8]; at 33.0 µM 8% | [8]; [17] -1% | [8]; at 50.0 µM 28.9% | [8]; at 100.0 µM 25% | [9]; at 1.2 µM -1% | [9]; at 3.7 µM 3% | [9]; at 11.0 µM 7% | [9]; at 33.0 µM 17% | [9]; at 100.0 µM 34% | [10]; at 1.2 µM 1% | [10]; at 3.7 µM -2% | [10]; at 11.0 µM 5% | [10]; at 33.0 µM 16% | [10]; at 100.0 µM 35% | [11]; [16] -6% | [11]; [17] 29% | [11]; at 50.0 µM 47.5% | [12]; at 1.2 µM -4% | [12]; at 3.7 µM -4% | [12]; [16] -2% | [12]; at 11.0 µM -4% | [12]; at 33.0 µM 6% | [12]; [17] 66% | [12]; at 50.0 µM 39.5% | [12]; at 100.0 µM 19% | [13]; at 1.2 µM -10% | [13]; at 3.7 µM -11% | [13]; at 11.0 µM -7% | [13]; at 33.0 µM -3% | [13]; at 100.0 µM 11% | [1]; at 1.2 µM -6% | [1]; at 3.7 µM 0% | [1]; at 11.0 µM 6% | [1]; at 33.0 µM 20% | [1]; at 100.0 µM 38% | [14]; at 1.2 µM 4% | [14]; at 3.7 µM -4% | [14]; at 11.0 µM 12% | [14]; at 33.0 µM 25% | [14]; at 100.0 µM 50% | [2]; [16] -29% | [2]; at 50.0 µM 38% | [3]; at 1.2 µM -4% | [3]; at 3.7 µM 4% | [3]; at 11.0 µM 7% | [3]; at 33.0 µM 20% | [3]; at 100.0 µM 50%
active: [2]; [17] 72%

COc1ccc2[nH]cc([C@@H]3C4CCC(C4)[C@H]3NCc3cccc(CN[C@H]4C5CCC(C5)[C@@H]4c4c[nH]c5ccc(OC)cc45)c3)c2c1
99.4% (active) and 61% (inactive): [15]; at 50.0 µM
inactive: [4]; at 1.2 µM -28% | [4]; at 3.7 µM -23% | [4]; at 11.0 µM -20% | [4]; at 33.0 µM 22% | [5]; at 1.2 µM -19% | [5]; at 3.7 µM -14% | [5]; at 11.0 µM -7% | [5]; at 33.0 µM -23% | [5]; at 100.0 µM 63% | [6]; at 1.2 µM -36% | [6]; at 3.7 µM -47% | [6]; at 11.0 µM -38% | [6]; at 33.0 µM 42% | [7]; at 1.2 µM -36% | [7]; at 3.7 µM -16% | [7]; [16] -15% | [7]; at 11.0 µM -27% | [7]; at 33.0 µM 51% | [8]; at 1.2 µM -61% | [8]; at 3.7 µM -59% | [8]; [16] -2% | [8]; at 11.0 µM -54% | [8]; at 33.0 µM 26% | [9]; at 1.2 µM -30% | [9]; at 3.7 µM -23% | [9]; at 11.0 µM 0% | [15]; [16] -7% | [10]; at 1.2 µM 36% | [10]; at 3.7 µM 33% | [10]; at 11.0 µM 31% | [10]; at 33.0 µM 63% | [11]; [16] 27% | [12]; at 1.2 µM -25% | [12]; at 3.7 µM -32% | [12]; [16] 7% | [12]; at 11.0 µM -18% | [12]; at 33.0 µM 56% | [13]; at 1.2 µM -41% | [13]; at 3.7 µM -42% | [13]; at 11.0 µM -46% | [13]; at 33.0 µM 20% | [14]; at 1.2 µM -38% | [14]; at 3.7 µM -37% | [14]; at 11.0 µM -45% | [14]; at 33.0 µM -5% | [2]; [16] 2% | [2]; at 50.0 µM 38.5% | [3]; at 1.2 µM -19% | [3]; at 3.7 µM -10% | [3]; at 11.0 µM -31% | [3]; at 33.0 µM 58%
98.8% (active) and 35.2% (inactive): [12]; at 50.0 µM
98.3% (active) and 55.8% (inactive): [7]; at 50.0 µM
99.2% (active) and 10.9% (inactive): [8]; at 50.0 µM
active: [4]; at 100.0 µM 98% | [6]; at 100.0 µM 98% | [7]; [17] 99% | [7]; at 100.0 µM 97% | [8]; [17] 99% | [8]; at 100.0 µM 97% | [9]; at 33.0 µM 89% | [9]; at 100.0 µM 98% | [15]; [17] 88% | [10]; at 100.0 µM 92% | [11]; [17] 99% | [11]; at 50.0 µM 99.2% and 77.3% | [12]; [17] 98% | [12]; at 100.0 µM 98% | [13]; at 100.0 µM 99% | [14]; at 100.0 µM 97% | [2]; [17] 99% | [3]; at 100.0 µM 98%
